HepG2 tox = qHTS for Inhibitors of TGF-b: Cytotox Counterscreen. actives 0.76% (n = 410,000). HepG2 CAGA-GFP viability, ATP luminescence, 18 h. Potency, µM (titrated, usually from 46.1 µM), for the others: top-dose activity change, negative = cytotoxicity, usual class: cytotoxic
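HepG2 CAGA-GFP cells (1000/well, DMEM with 1% FBS) received compound, then TGF-beta at 500 pg/mL final, and were incubated 18 hours at 37 degrees C. Viability was read by CellTiter-Glo luminescence. Media-only wells were set as complete cell-killing and DMSO as no toxicity.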
HT1080 IDH1KD tx = qHTS for induction of synthetic lethality in tumor cells producing 2HG: qHTS for the HT-1080-IDH1KD cell line; HT-1080 IDH1 knockdown viability, ATP luminescence, 48 h; Potency, µM (doses to about 46.1 µM), for inactives: at the highest dose activity, negative = toxicity, actives largely listed as cytotoxic; actives 2% (n = 360,000);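 also: 0% = DMSO wells and -100% = cell-free medium wells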
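In this qHTS, HT-1080 cells depleted of IDH1 are exposed for 48 h at 37 °C to compound titrations. Toxicity is scored from CellTiter-Glo luminescence, with DMSO as full viability and medium alone as none.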
HT1080-NT tox = qHTS for induction of synthetic lethality in tumor cells producing 2HG: qHTS for the HT-1080-NT fibrosarcoma cell line; actives 1.6% (n = 360,000); AID 686970, 2013; HT-1080-NT fibrosarcoma viability, CellTiter-Glo ATP luminescence, 48 h; Potency, µM (titrated, usually from 46.1 µM), for the others: at the highest dose activity, negative = less viability, usual class: cytotoxic;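 also: NT is the 2HG producing partner of a matched IDH1 knockdown line; 0% = DMSO-treated cells and -100% = media-only wells without cells; nearly all actives have a fitted effect of over 55% in size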
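750 cells/well, RPMI + 5% FBS; 2 h settle, compound pin-transfer, 48 h at 37 degrees C. CellTiter-Glo 10 min RT, luminescence. Normalized to DMSO and media-only wells.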
TGFb SMAD3 inh = qHTS for Inhibitors of TGF-b; AID 588855, 2011; actives 1.2% (n = 410,000); HepG2 CAGA-GFP TGF-b/SMAD3 reporter, GFP fluorescence, 18 h; TGF-beta stimulated, 500 pg/mL final; Potency, µM (titrated, usually from 46.1 µM), without a hit: at the highest dose activity, negative = inhibition, most hits filed as inhibitors; also: % is scaled to controls: 0 for no effect and ±100 for the full control effect; nearly all actives have a fitted effect of over 65% in size
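TGF-beta reporter screen: HEPG2 CAGA-GFP, 1% FBS, 500 pg/mL TGF-beta final, 18 h; per-cell GFP summed per well; curves fitted and categorized by class.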
DT40 TDP1 CPT = qHTS for Inhibitors of human tyrosyl-DNA phosphodiesterase 1 (TDP1): qHTS in cells in presence of CPT; chicken DT40 Tdp1-/-;hTDP1 cells + 20 nM CPT, ATP luminescence, 48 h; Potency, µM (highest dose often 46.2 µM), without a hit: at the highest dose activity change, negative = growth inhibition, most hits filed as inhibitors; actives 12% (n = 420,000); AID 686979, 2013; also: % is scaled to controls: 0 for no effect and ±100 for the full control effect; nearly all actives have a fitted effect of over 55% in size
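Chicken DT40 Tdp1-/- cells stably complemented with human TDP1 were seeded at 400 cells/well in medium containing 20 nM camptothecin, exposed to pin-transferred compounds, and grown at 37 °C for at least 48 hr. Viability was read as ATP luminescence.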
DT40 TDP1 no CPT = qHTS for Inhibitors of human tyrosyl-DNA phosphodiesterase 1 (TDP1): qHTS in cells in absence of CPT; DT40 Tdp1-/- hTDP1 cells, no CPT, ATP luminescence, 48 h; Potency, µM (series often up to 46.2 µM), inactives show at the highest dose activity change, negative = growth inhibition, usual class: inhibitors; actives 15% (n = 420,000); also: % is scaled to controls: 0 for no effect and ±100 for the full control effect; nearly all actives have a fitted effect of over 55% in size
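Chicken DT40 Tdp1-/- cells stably complemented with human TDP1 were seeded at 400 cells/well with DMSO in place of 20 nM camptothecin. After compound pinning, cells grew at least 48 hr at 37 °C; viability read by CellTiter-Glo luminescence.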
An asterisk follows results filed as active; ? = inconclusive; / = no result shown; [ ] = dose if it differs, or a comment. Sampled rows, rich in hits. Any-hit rate of the full collection: about 17%. Calls follow the shape of the dose curve; as a rule, active = well fitted curve in the direction sought with a large enough effect; inconclusive = small, poorly fitted or top-dose-only effect, or another doubt; inactive = no such curve, though single readings can be large; an effect the other way counts as inactive or inconclusive. Potency is read from the fitted curve at half-maximal effect.

SMILES | HepG2 tox | HT1080 IDH1KD tx | HT1080-NT tox | TGFb SMAD3 inh | DT40 TDP1 CPT | DT40 TDP1 no CPT
CC(=O)N1CCc2cc(S(=O)(=O)CCC(=O)NCCc3ccccc3)ccc21 | -16% | 3% | 5% | -17% | -3% | -1%
COC(=O)c1cc2c([nH]c1=O)CC(c1ccccc1)CC2=O (centres undefined) | -18% | / | / | -13% | ? | ?
Cc1cc(C)nc(/N=C(\N)Nc2cc([N+](=O)[O-])ccc2C)n1 | -3% | 12% | 9% | -4% | ? | -21%
COc1ccc(CCNC(=O)CCN2C(=O)C3CC=CCC3C2=O)cc1OC (centres undefined) | -45% | 1% | 3% | 0% | ? | 23µM*
CN1CCN(C(=O)N2c3ccccc3C=Cc3ccccc32)CC1 | -53% | -6% | -15% | 12% | -22% | -24%
COc1cccc(-c2nc(S(=O)(=O)c3ccc(Cl)cc3)c(NCc3ccccc3)o2)c1 | -3% | / | / | 0% | ? | ?
COc1cccc(OC)c1C(=O)OCC(=O)N(c1ccccc1)C1CCCCC1 | -30% | -15% | -6% | -24% | 15µM* | 8.2µM*
COc1ccc(C(=O)NCc2nc(-c3ccccc3NC(=O)c3cc(C)oc3C)oc2C)cc1F | / | / | / | / | 25% | 3%
O=C(NCc1nnc(SCC(=O)N2CCC(Cc3ccccc3)CC2)o1)c1ccccc1F | -23% | -5% | -15% | -12% | ? | 16µM*
COc1ccc(C(=O)N2CCN(c3ncccn3)CC2)cc1 | -9% | 2% | 1% | 4% | -5% | 1%
Cc1cccc(Nc2ccc(C(=O)N3CCOCC3)cn2)c1 | 5% | 25% | 0% | 20% | 30% | -2%
CCOc1ccc(S(=O)(=O)Nc2cccc(C)c2)c2cccnc12 | -8% | -11% | -5% | -11% | 12µM* | 18µM*
CCC(=O)c1ccc(N2CCN(C(=O)c3cccc(F)c3)CC2)c(F)c1 | -13% | -14% | 0% | 11% | ? | 13µM*
N#Cc1ccc(-c2ccc(OCC(=O)Nc3cccnc3)cc2)cc1 | -14% | ? | ? | 0% | ? | ?
O=C(CSC1=NS(=O)(=O)c2cc(F)ccc2N1)NCc1ccccc1 | 7% | 2% | -1% | 15% | -6% | -1%
Cc1[nH]c2ccccc2c1CCN(Cc1cccnc1)C(=S)Nc1cccc(F)c1 | -2% | -13% | -26% | -18% | ? | ?
Cc1cc(S(=O)(=O)Nc2cccc([N+](=O)[O-])c2)c(C)s1 | -5% | 0% | -2% | -7% | -13% | -16%
Cc1onc(-c2ccccc2)c1C(=O)Nc1cc(C(F)(F)F)ccc1N1CCOCC1 | -16% | 2.9µM* | ? | -25% | 3.7µM* | 2.9µM*
CC1(C(=O)NCc2ccco2)Cc2c(-c3cccc(C(F)(F)F)c3)ccnc2O1 (centres undefined) | -5% | ? | ? | -10% | 2.6µM* | 2.9µM*
Cc1nn(CC(=O)Nc2cc(F)ccc2F)c(=O)c2cccn12 | 1% | / | / | 33% | -3% | -16%
COc1cc(-c2c(-c3ccc4c(c3)OCO4)noc2-c2ccsc2)cc(OC)c1OC | 14% | / | / | 0% | ? | -28%
CN1/C(=C\C(=O)c2ccco2)C(C)(C)c2ccccc21 | -31% | 10µM* | ? | ? | 2.6µM* | 3.7µM*
Cc1cccc(NC(=O)c2oc3c(c2C)C(=O)CC(C)(C)C3)n1 | -14% | -18% | -5% | 6% | 12µM* | 5.2µM*
COc1ccc2c(C)c(CCC(=O)NCc3ccccc3OC)c(=O)oc2c1 | -2% | / | / | 23% | -23% | -23%
CCCn1cc2c(c1-c1ccc(C)cc1)c(=O)n(C)c(=O)n2C | -2% | -6% | -2% | -7% | ? | 21µM*
SMILES | HepG2 tox | HT1080 IDH1KD tx | HT1080-NT tox | TGFb SMAD3 inh | DT40 TDP1 CPT | DT40 TDP1 no CPT
COc1ccc(-c2cc(C(=O)Nc3cc(C)on3)c3ccccc3n2)c(OC)c1 | -15% | 1% | 1% | -42% | 12µM* | 9.2µM*
Cc1ccc(-n2nnnc2SCC(=O)c2cc(C)n(-c3cc(C)on3)c2C)c(C)c1 | -24% | -7% | ? | -4% | 23µM* | 23µM*
O=C(Nc1ccc2nc(-c3ccccc3)[nH]c2c1)c1cccs1 | -54% | 16%[9.24 µM] | ? | ? | 26µM* | 13µM*
Cc1cc(C)n2nc(-c3sccc3-n3c(C)ccc3C)cc2n1 | 2% | -12% | 5% | ? | 23µM* | 16µM*
CCOC(=O)C1=CN(C)C=C(C(=O)OCC)C1c1ccsc1 | -26% | 4% | 9% | -12% | -25% | -13%
O=C(NCc1cccnc1)c1c[nH]c2cc3c(cc2c1=O)OCCO3 | -24% | ? | -15% | -10% | 10µM* | 5.8µM*
O=S(=O)(Nc1ccc(O)c(Sc2nc3ccccc3s2)c1)c1ccc(F)cc1 | -30% | ? | -25% | ? | -20% | ?
Cc1c(CCOC(=O)CC23CC4CC(CC(C4)C2)C3)sc[n+]1CC(=O)c1ccccc1 | -109% | ? | -22% | ? | 21µM* | 15µM*
COc1cc(OC)c(OC)cc1CNCc1ccco1 | -11% | 2% | 20% | ? | 12% | -16%
O=C(NC(=S)Nc1ccccc1N1CCCC1)c1cccc(F)c1 | -12% | -1% | -8% | -6% | ? | ?

Compound activity: PubChem BioAssay, National Center for Advancing Translational Sciences (NCATS)
